According to the supplement of paper PMC8183993:
Where a name gives a salt, the structure may show the parent alone. ± gives the standard deviation of the averaged measurements. In all, about 3,100 compounds were measured (“mean cytoplasmic OPP incorporation (global translation) relative to DMSO”: median about 100, lowest 2% from about 56 on). Many of the other results were omitted from the sample, so the lowest values are more common in it than they were.

test system: U2OS; assay: mean cytoplasmic OPP incorporation (global translation) relative to DMSO (% of DMSO); higher = more protein synthesis; conditions: 10 µM; 24 h
Protocol: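 Primary image-based screen in U2OS cells: compounds at 10 uM for 24 h, then a 1 h o-propargyl-puromycin (OPP) pulse, click labelling, and high-throughput microscopy. Mean cytoplasmic OPP intensity and nuclei count were normalised to DMSO wells within each plate (DMSO = 100) and averaged over triplicate plates.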

In order of rising “mean cytoplasmic OPP incorporation” value:
1. Cc1cc(/C=C/c2ccc3cc(N(C)C)ccc3[n+]2C)c(C)n1-c1ccccc1 [Pyrvinium pamoate]  22
2. O=c1[nH]nc(Sc2ncc([N+](=O)[O-])s2)n1-c1ccc2c(c1)OCCO2  39.7 ± 16
3. COc1ccc(OC)c(C(O)CNC(=O)CN)c1 (configuration not stated) [Midodrine hydrochloride]  48.8
4. CN(C)Cc1c(C(=O)NCCOc2ccc(C(=O)NO)cc2)oc2ccccc12  56
5. COc1ccc(C(=O)NCc2ccc(OCCN(C)C)cc2)cc1OC [Itopride]  89.3
6. O=Cc1c2[nH]c3ccccc3c2cc2[nH]c3ccccc3c12 [6-Formylindolo [3,2-B] carbazole]  92.9
7. O=C1NCCN1c1ncc([N+](=O)[O-])s1 [Niridazole]  94.7
8. CCN(CCN(C)C)C(=O)CNCc1cc(C(N)=O)ccn1  96.2
9. O=C(CCCN1C(=O)c2cccc3cccc(c23)C1=O)NO [Nullscript]  97.6
10. Nc1nc(NCCc2ccc(O)cc2)nc2nc(-c3ccco3)nn12  99.2
11. C[C@H](CCC(=O)NCCS(=O)(=O)O)[C@H]1CC[C@H]2[C@@H]3CC[C@@H]4C[C@H](O)CC[C@]4(C)[C@H]3C[C@H](O)[C@]12C [Taurodeoxycholic acid]  99.3
12. CCC(CC)[C@H](NC(C)=O)[C@@H]1[C@H](O)[C@@H](C(=O)O)C[C@H]1NC(=N)N [Peramivir  Trihydrate]  99.4
13. O=C(O)COc1ccc(OCCNC[C@H](O)COc2ccccc2)cc1 [ICI 215,001 hydrochloride]  100
14. CCCCC[C@H](O)/C=C/[C@@H]1[C@H]2C/C(=C/CCCC(=O)O)C[C@H]2C[C@H]1O [Carbacyclin]  101
15. COc1cc(C(=O)NCc2ccc(OCCN(C)C)cc2)cc(OC)c1OC [Trimethobenzamide hydrochloride]  102
16. Cc1cc(C)c(N(Cc2ccccc2)S(=O)(=O)c2ccc(OCCNC(=O)c3cc4ccccc4o3)cc2)c(C(=O)NO)c1  103
17. COc1ccc2[nH]cc(CCNC(C)=O)c2c1 [Melatonin]  103 ± 4.6
18. CCCCCS(=O)(=O)CCCCCCCCCCn1c(-c2ccc(O)cc2)c(C)c2cc(O)ccc21  104
19. c1ccc2sc(N3CCN(Cc4ccc5c(c4)OCO5)CC3)nc2c1 [2-[1-(4-Piperonyl)piperazinyl]benzothiazole]  105
20. CNCCCCOc1ccccc1Cc1ccccc1 [Bifemelane hydrochloride]  107
21. O=C(NCCCN1CCC2(CC1)OCc1ccccc12)[C@H]1CCCN1Cc1ccccc1  108
22. CCCCn1c(=O)c2[nH]c(C34CC5CC(CC3C5)C4)nc2n(CCCO)c1=O  117
